Measurements reported in PubChem BioAssay (NCATS).
Values without a mark were called inactive. Records with an inconclusive call do not appear. A call without a number means that no potency is given here. Active and inactive are the calls of the source. Calls come from the whole dose curve; as a rule, active = well fitted curve in the direction sought with a large enough effect; inconclusive = small, poorly fitted or top-dose-only effect, or another doubt; inactive = no such curve, though single readings can be large; an effect the other way counts as inactive or inconclusive.

Assays:
[1] = target: Phospholipid hydroperoxide glutathione peroxidase GPX4 (Homo sapiens) (UniProt P36969); experiment: Primary qHTS Assay for Inhibitors of Recombinant Selenoprotein Glutathione Peroxidase 4 (GPX4) (AID 1845192); note: nearly all actives have a fitted effect of over 65% in size; for activity change, negative = inhibition: series mostly up to about 50 µM
Sequence of Phospholipid hydroperoxide glutathione peroxidase GPX4 (Homo sapiens) (P36969 whole entry, looked up): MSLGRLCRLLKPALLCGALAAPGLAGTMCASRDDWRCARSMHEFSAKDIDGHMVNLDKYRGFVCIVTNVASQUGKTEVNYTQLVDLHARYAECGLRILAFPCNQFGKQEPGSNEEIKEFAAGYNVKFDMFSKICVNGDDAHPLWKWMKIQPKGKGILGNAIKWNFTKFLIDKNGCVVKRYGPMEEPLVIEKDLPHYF
How it was run: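 qHTS, GR-coupled: GPX4 200 nM + cpd 30 min RT → GSH 1 mM, NADPH 0.5 mM, GR 100 nM → CHP 0.5 mM start; fluor 340/450 at t0 and t15 min; no-enzyme wells as control.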

[2] = target: Luciferin 4-monooxygenase (Photinus pyralis) (UniProt P08659); experiment: Primary firefly luciferase (FLuc) qHTS assay for identification of artifact compounds. (AID 1845220); note: nearly all actives have a fitted effect of over 60% in size; note: potency is the fitted concentration of half-maximal effect; for activity change, negative = inhibition: series mostly up to about 54 µM
How it was run: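 In this counter-screen for luciferase artifacts, test compounds met substrate (10 uM each luciferin and ATP) before 10 nM enzyme started the reaction. Light output was measured 5 min later.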

[3] = Primary fluorescence-based thiol-reactive (MSTI) qHTS assay for identification of artifact compounds. (AID 1845221); note: nearly all actives have a fitted effect of over 65% in size; note: potency is the fitted concentration of half-maximal effect;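 for activity change, negative = thiol reactive: series mostly up to about 54 µM; thiol-reactive compounds lower the probe fluorescence signal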
How it was run: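 In PBS pH 7.4 with 2% DMSO, each compound met 4 uM MSTI for one hour at ambient temperature, shielded from light, before fluorescence detection.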

[4] = system: Nanoluciferase (engineered Oplophorus gracilirostris luciferase); experiment: Primary Nanoluciferase (NLuc) qHTS assay for identification of artifact compounds. (AID 1845222);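 note: NLuc secreted into diluted conditioned medium of S16 cells; series mostly up to about 54 µM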
How it was run: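 Using secreted nanoluciferase in S16 culture medium (0.22 um filtered, 1:55 dilution), compounds were preincubated 15 min at RT. Signal was generated with Nano-Glo reagent (1:100) over 5 min.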

[5] = Primary redox qHTS assay for identification of artifact compounds. (AID 1845223)
How it was run: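 Redox-cycling detection via DTT (250 uM final) oxidation coupled to Amplex Red (25 uM)/HRP (250 mU/mL) in HBSS. 15 min preincubation plus 30 min after DTT, room temperature. Ex/Em 525/598 nm; 4-parameter Hill fit against DMSO and 10 uM DA3003.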

Row | Structure (SMILES) | Potency [1] | Potency [2] | Potency [3] | Potency [4] | Potency [5] | activity change, negative = inhibition [2] | activity change, negative = thiol reactive [3] | activity, negative = inhibition [4] | redox activity (% of DA3003) [5]
1 | CCOC(=O)C(CCc1ccccc1)NC(C)C(=O)N1C(=O)N(C)CC1C(=O)O (stereo not given) | inactive | inactive | inactive | inactive | inactive |  |  |  | 
2 | CC1(C)CCC2(C(=O)OC3OC(CO)C(O)C(O)C3O)CCC3(C)C(=CCC4C5(C)CCC(OC6OC(C(=O)O)C(OC7OC(CO)C(O)C(O)C7O)C(OC7OC(CO)C(O)C(O)C7O)C6O)C(C)(C)C5CCC43C)C2C1 (stereo not given) | inactive |  |  |  |  | -0.248% [at 11.6 µM] | 123% [at 11.5 µM] | 1.02% [at 11.6 µM] | 10.6% [at 11.5 µM]
3 | CCOc1cc(CC(=O)NC(CC(C)C)c2ccccc2N2CCCCC2)ccc1C(=O)O (stereo not given) | inactive | inactive | inactive | inactive | inactive |  |  |  | 
4 | CN(C)C/C=C/C(=O)Nc1cc2c(Nc3ccc(F)c(Cl)c3)ncnc2cc1OC1CCOC1 (stereo not given) | inactive | inactive | inactive | inactive | inactive |  |  |  | 
5 | O=C(Nc1ccc(Cl)cc1F)c1ccccc1O | inactive | 1.2 µM (active) | inactive | inactive | inactive |  |  |  | 
6 | CC[C@@H](O)C[C@@H]1C(C)=C[C@@H]2CCCC[C@@H]2[C@@]1(C)C(=O)O | inactive | inactive | inactive | inactive | inactive |  |  |  | 
7 | CC(C)CC(=O)O[C@@H]1OC=C(CO[C@@H]2O[C@H](CO)[C@@H](O)[C@H](O)[C@H]2O)[C@H]2[C@@H]3O[C@H]3[C@@](O)(CO)[C@@H]12 | inactive | inactive | inactive | inactive | inactive |  |  |  | 
8 | CN(C)c1nc(NC2CCC(NC(=O)c3ccc(F)c(F)c3)CC2)nc2ccccc12 (stereo not given) | inactive | inactive | inactive | inactive | inactive |  |  |  | 
9 | O=C1CC2(CCCC2)[C@H](O)C(=O)N1CCCCN1CCN(c2ncccn2)CC1 | inactive | inactive | inactive | inactive | inactive |  |  |  | 
10 | C[C@@H]1O[C@@H](O[C@H]2[C@H](O[C@H]3CC[C@@]4(C)C(CC[C@]5(C)C4C=C[C@]46OC[C@@]7(CCC(C)(C)C[C@H]74)[C@@H](O)C[C@]65C)[C@]3(C)CO)O[C@H](CO)[C@@H](O)[C@@H]2O[C@@H]2O[C@H](CO)[C@@H](O[C@@H]3O[C@@H](C)[C@H](O)[C@@H](O)[C@H]3O)[C@H](O)[C@H]2O)[C@H](O)[C@H](O)[C@H]1O (stereo not given in full) | inactive |  |  |  |  | -4.04% [at 11.6 µM] | 81.1% [at 11.5 µM] | -2% [at 11.6 µM] | 9.95% [at 11.5 µM]
11 | CC(NC(=O)CCc1nc2ccccc2c(=O)[nH]1)c1ccccc1 (stereo not given) | inactive | inactive | inactive | inactive | inactive |  |  |  | 
12 | Cc1c(C(=O)Nc2ccc(N3CC(C)OC(C)C3)nc2)cccc1-c1ccc(OC(F)(F)F)cc1 (stereo not given) | inactive | inactive | inactive | inactive | inactive |  |  |  | 
13 | CNC(=O)c1cccc(-c2ccc3c(N4CCOC[C@@H]4C)nc(N4CCOC[C@@H]4C)nc3n2)c1 | inactive | inactive | inactive | inactive | inactive |  |  |  | 
14 | CC(Nc1ncnc2nc[nH]c12)c1cc2cccc(Cl)c2c(=O)n1-c1ccccc1 (stereo not given) | inactive | inactive | inactive | inactive | inactive |  |  |  | 
15 | COc1ccc(CNC(=O)c2sc3nc(C)cc(C)c3c2N)cc1 | inactive | inactive | inactive | inactive | inactive |  |  |  | 
16 | CC1(C)CCCC2(C)C1CC(=O)C13CC(CCC12)C(O)(CO)C3 (stereo not given) | inactive | inactive | inactive | inactive | inactive |  |  |  | 
17 | C[C@@H]1O[C@@H](O[C@@H]2[C@@H](O)[C@@H](O[C@]3(CO)O[C@H](CO)[C@@H](O)[C@@H]3OC(=O)/C=C/c3ccc(O)cc3)O[C@H](CO)[C@H]2OC(=O)/C=C/c2ccc(O)cc2)[C@H](O)[C@H](O)[C@H]1O[C@@H]1O[C@@H](C)[C@H](O[C@@H]2OC[C@](O)(CO)[C@H]2O)[C@@H](O)[C@H]1O | inactive |  |  |  |  | -0.433% [at 11.6 µM] | 79.7% [at 11.5 µM] | 0% [at 11.6 µM] | 17.5% [at 11.5 µM]
18 | CC(=O)OC12COC1CC(O)C1(C)C(=O)C(O)C3=C(C)C(OC(=O)C(O)C(NC(=O)OC(C)(C)C)c4ccccc4)CC(O)(C(OC(=O)c4ccccc4)C21)C3(C)C (stereo not given) | inactive | inactive | inactive | inactive | inactive |  |  |  | 
19 | COc1cc(C2c3cc4c(c(O)c3CC(CO)C2C(=O)O)OCO4)cc(OC)c1O (stereo not given) | inactive | inactive | 10.3 µM (active) | inactive | inactive |  |  |  | 
20 | CC(=O)O[C@H]1C(=O)[C@@]2(C)[C@H]([C@H](OC(=O)c3ccccc3)[C@]3(O)C[C@H](OC(=O)[C@H](O)[C@@H](NC(=O)c4ccccc4)c4ccccc4)C(C)=C1C3(C)C)[C@]1(OC(C)=O)CO[C@@H]1C[C@@H]2O | inactive |  |  |  |  | -3.6% [at 11.6 µM] | 52.3% [at 11.5 µM] | 4.66% [at 11.6 µM] | 1.32% [at 11.5 µM]
